Data as given in ChEMBL document CHEMBL1201862, “PubChem BioAssay data set” (2004).
Potency and affinity values are given separately.

Experiment: A High Throughput Confirmatory Assay used to Identify Novel Compounds that Inhibit Mycobacterium Tuberculosis in the absence of Glycerol using Purified and Synthesized Compounds (5).
Format: functional
With `CCCc1cc(C(N)=S)ccn1` the IC90 was > 100 µM (active). With `CNC(=O)CSc1nc2ccccc2c(=O)[nH]1` the IC90 was > 100 µM (active). With `Cc1[nH]c2ccccc2c1C(=O)COC(=O)c1ccc([N+](=O)[O-])s1` the IC90 was > 68.8 µM (active). With `Cc1cc(Br)ccc1NC(=O)c1cnc(N2CCN(c3ccccn3)CC2)c2ccccc12` the IC90 was > 100 µM (active).
